Source: PubChem BioAssay (Tox21)
Records with an inconclusive call do not appear. The source made the active and inactive calls. Unless noted, calls follow the shape of the full dose curve.

Key:
[1] = Nuclear factor erythroid 2-related factor 2/antioxidant responsive element (Nrf2/ARE) small molecule agonists: qHTS cell viability counter screen in human keratinocytes (AID 1919968; active = well fitted curve in the direction sought with a large enough effect in the repeat runs; an effect the other way counts as inactive or inconclusive; also: nearly all actives have a fitted effect of over 55% in size; also: potency is read from the fitted curve at half-maximal effect); details: KeratinoSens HaCaT ARE cells viability, CellTiter-Fluor, 24 h; series mostly up to 92.4 µM
Outline: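 Seed 1,500 KeratinoSens cells per well, then incubate 5 h at 37 C/5% CO2. Add compounds in DMSO and incubate 23 h. Add CellTiter-Fluor, wait 1 h and read fluorescence.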

[2] = Nuclear factor erythroid 2-related factor 2/antioxidant responsive element (Nrf2/ARE) small molecule agonists: luciferase reporter gene qHTS assay in human keratinocytes (AID 1919969); details: KeratinoSens HaCaT ARE-luciferase, luminescence, 24 h; series mostly up to 92.4 µM; also: nearly all actives have a fitted effect of over 35% in size; also: potency is read from the fitted curve at half-maximal effect
[3] = molecular target: Gonadotropin-releasing hormone receptor (Homo sapiens) (UniProt P30968); test: Human gonadotropin-releasing hormone receptor (GnRHR) small molecule agonists, calcium flux assay in GnRHR-HEK293 cells (AID 1920063); details: calcium flux fluorescence, agonist mode; series mostly up to 57.6 µM; also: nearly all actives have a fitted effect of over 35% in size
Gonadotropin-releasing hormone receptor (Homo sapiens), sequence (P30968 whole entry, looked up): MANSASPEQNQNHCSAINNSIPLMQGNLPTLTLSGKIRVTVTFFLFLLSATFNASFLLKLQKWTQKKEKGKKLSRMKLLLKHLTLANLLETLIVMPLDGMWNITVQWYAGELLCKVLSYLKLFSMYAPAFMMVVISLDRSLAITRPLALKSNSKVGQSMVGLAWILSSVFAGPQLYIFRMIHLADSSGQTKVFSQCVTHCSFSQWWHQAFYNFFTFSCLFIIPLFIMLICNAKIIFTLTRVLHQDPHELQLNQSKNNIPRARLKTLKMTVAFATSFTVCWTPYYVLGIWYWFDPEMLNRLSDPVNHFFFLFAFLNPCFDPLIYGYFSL
Outline: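 Cells: HEK293 stably expressing human GnRHR. Steps: overnight (18 h) culture, 1 h calcium dye loading at 37 C, compound addition, kinetic fluorescence read at 480/540 nm. Each compound tested at 15 concentrations in triplicate.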

[4] = molecular target: KiSS-1 receptor (Homo sapiens) (UniProt Q969F8); test: Human kisspeptin (KISS1R) small molecule agonists, calcium flux assay in KISS1R-HEK293 cells (AID 1920064; active = well fitted curve in the direction sought with a large enough effect in the repeat runs; an effect the other way counts as inactive or inconclusive); details: KISS1R-HEK293, calcium flux fluorescence, agonist; series mostly up to 76.8 µM
KiSS-1 receptor (Homo sapiens), sequence (Q969F8 whole entry, looked up): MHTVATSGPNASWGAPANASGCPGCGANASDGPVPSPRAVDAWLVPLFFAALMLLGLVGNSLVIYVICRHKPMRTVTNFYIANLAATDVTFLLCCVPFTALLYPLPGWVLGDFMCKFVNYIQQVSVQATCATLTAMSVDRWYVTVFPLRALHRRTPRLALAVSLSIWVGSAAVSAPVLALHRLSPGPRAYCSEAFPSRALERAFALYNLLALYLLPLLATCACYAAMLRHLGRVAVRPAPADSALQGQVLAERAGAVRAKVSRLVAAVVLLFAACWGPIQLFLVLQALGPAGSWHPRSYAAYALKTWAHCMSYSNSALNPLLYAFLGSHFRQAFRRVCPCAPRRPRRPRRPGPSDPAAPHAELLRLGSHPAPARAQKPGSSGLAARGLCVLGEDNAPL
Outline: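 Cells plated and incubated 18 h; dye added, 1 h at 37 C; compounds in DMSO pinned in; signal read at 480/540 nm every second for 3 min. Each compound tested at 15 concentrations in triplicate.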

[5] = G protein-coupled receptor (GPCR) small molecule agonists, calcium flux assay: HEK293 wild type cell line counter screen (AID 1920065); details: HEK293 WT calcium flux, fluorescence, agonist mode; series mostly up to 57.6 µM
Outline: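 Counter-screen of the Tox21 10K library for non-specific calcium release: dye-loaded cells received compounds in DMSO and were monitored by kinetic fluorescence (480/540 nm, 3 min). Fifteen concentrations, run in triplicate.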

[6] = p53 small molecule agonists, cell-based qHTS assay with human liver microsomes (AID 1963577); details: HCT-116 p53RE-bla with human liver microsomes, ratio, 16 h; series mostly up to 66 µM
Outline: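 Compounds act here after metabolic activation: human liver microsomes and NADPH, both at 0.5 mg/mL final, were co-added to p53RE-bla cells. Incubation ran 16 h at 37 C, followed by LiveBLAzer detection.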

[7] = p53 small molecule agonists, cell-based qHTS assay with rat liver microsomes (AID 1963578); details: HCT-116 p53RE-bla, beta-lactamase ratio, 16 h; series mostly up to 66 µM
Outline: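 Read-out is beta-lactamase reporter fluorescence (LiveBLAzer, 2 h, room temperature, dark) in p53RE-bla cells treated 16 h at 37 C with compound, rat liver microsomes and NADPH, both 0.5 mg/mL final.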

[8] = p53 small molecule agonists, cell-based qHTS assay with human liver microsomes: qHTS cell viability counter screen (AID 1963579); details: p53RE-bla HCT-116 viability, ATP luminescence, 16 h, HLM; series mostly up to 66 µM; also: nearly all actives have a fitted effect of over 45% in size
Outline: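 Cells carrying the p53 response-element beta-lactamase reporter are treated for 16 h at 37 C with test compounds in the presence of human liver microsomes and NADPH (both 0.5 mg/mL final); ATP-based CellTiter-Glo luminescence then reports viability.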

[9] = p53 small molecule agonists, cell-based qHTS assay with rat liver microsomes: qHTS cell viability counter screen (AID 1963580); details: p53RE-bla HCT-116 + rat microsomes, ATP viability, 16 h; series mostly up to 66 µM; also: nearly all actives have a fitted effect of over 45% in size
Outline: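 In HCT-116 cells carrying a p53 response element-bla reporter, compounds were metabolically activated in situ by rat liver microsomes with NADPH over 16 h. Cell ATP content then served as the cytotoxicity measure.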

[10] = p53 small molecule agonists, cell-based qHTS assay: qHTS cell viability counter screen (AID 1963581); details: p53RE-bla HCT-116 viability, ATP luminescence, 16 h; series mostly up to 66 µM; also: nearly all actives have a fitted effect of over 45% in size
Outline: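 Cells: HCT-116 with p53 response element-driven beta-lactamase. Treatment: 16 h, 37 C, compounds in DMSO. Read: CellTiter-Glo luminescence after 30 min RT.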

[11] = p53 small molecule agonists, cell-based qHTS assay (AID 1963582; active = well fitted activation curve with a large enough effect in the signal ratio in the repeat runs, not every such curve was filed as active; the % refers to the signal ratio); details: HCT-116 p53RE-bla reporter, beta-lactamase FRET ratio, 16 h; series mostly up to 66 µM
Outline: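 Quantitative HTS in p53RE-bla cells: after a 5 h settling period, compounds delivered in DMSO were left on cells for 16 h at 37 C, and reporter induction was measured as fluorescence following 2 h substrate loading.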

[12] = molecular target: 5-hydroxytryptamine receptor 2A (Homo sapiens) (UniProt P28223); test: 5-hydroxytryptamine receptor 2A (HTR2A) small molecule antagonists, cell-based qHTS assay (AID 1963586); details: HTR2A-CHO cells, DOI-induced calcium flux, fluorescence; series mostly up to 61.5 µM; also: nearly all actives have a fitted effect of over 45% in size
5-hydroxytryptamine receptor 2A (Homo sapiens), sequence (P28223 whole entry, looked up): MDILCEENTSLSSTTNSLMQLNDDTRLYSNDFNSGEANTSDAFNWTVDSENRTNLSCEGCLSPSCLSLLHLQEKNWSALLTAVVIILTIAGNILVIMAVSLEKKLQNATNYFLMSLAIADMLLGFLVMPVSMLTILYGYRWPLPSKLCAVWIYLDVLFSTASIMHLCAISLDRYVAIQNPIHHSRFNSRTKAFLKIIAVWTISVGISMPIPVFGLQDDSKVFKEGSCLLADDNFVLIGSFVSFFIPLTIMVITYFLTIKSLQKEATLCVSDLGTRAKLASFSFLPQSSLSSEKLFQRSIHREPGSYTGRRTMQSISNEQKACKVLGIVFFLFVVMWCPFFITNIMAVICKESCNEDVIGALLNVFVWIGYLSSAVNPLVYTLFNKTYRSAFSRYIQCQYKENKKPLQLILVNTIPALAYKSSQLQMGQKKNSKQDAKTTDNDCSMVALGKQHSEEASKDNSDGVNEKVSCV
Outline: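 Antagonist-mode intracellular calcium assay: DOI (4 nM) added after 5 min compound pre-incubation at room temperature to dye-loaded HTR2A-CHO cells. Fluorescence followed for 3 min, sampled every second.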

[13] = molecular target: 5-hydroxytryptamine receptor 2A (Homo sapiens) (UniProt P28223); test: 5-hydroxytryptamine receptor 2A (HTR2A) small molecule agonists, cell-based qHTS assay (AID 1963587); details: HTR2A-CHO cells, calcium flux fluorescence, agonist mode; series mostly up to 76.8 µM; also: nearly all actives have a fitted effect of over 30% in size
Outline: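 HTR2A-CHO cells, plated 18 h at 37 C/5% CO2, dye-loaded 1 h at 37 C; compounds in DMSO added by pin tool (agonist mode). Intracellular calcium flux read as kinetic fluorescence on FDSS over 2 min at 1 s intervals.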

[14] = molecular target: Muscarinic acetylcholine receptor M1 (Homo sapiens) (UniProt P11229); test: Cholinergic receptor muscarinic 1 (CHRM1) small molecule antagonists, cell-based qHTS assay (AID 1963588); details: CHRM1-CHO antagonist mode, calcium flux fluorescence; series mostly up to 61.5 µM; also: nearly all actives have a fitted effect of over 40% in size
Muscarinic acetylcholine receptor M1 (Homo sapiens), sequence (P11229 whole entry, looked up): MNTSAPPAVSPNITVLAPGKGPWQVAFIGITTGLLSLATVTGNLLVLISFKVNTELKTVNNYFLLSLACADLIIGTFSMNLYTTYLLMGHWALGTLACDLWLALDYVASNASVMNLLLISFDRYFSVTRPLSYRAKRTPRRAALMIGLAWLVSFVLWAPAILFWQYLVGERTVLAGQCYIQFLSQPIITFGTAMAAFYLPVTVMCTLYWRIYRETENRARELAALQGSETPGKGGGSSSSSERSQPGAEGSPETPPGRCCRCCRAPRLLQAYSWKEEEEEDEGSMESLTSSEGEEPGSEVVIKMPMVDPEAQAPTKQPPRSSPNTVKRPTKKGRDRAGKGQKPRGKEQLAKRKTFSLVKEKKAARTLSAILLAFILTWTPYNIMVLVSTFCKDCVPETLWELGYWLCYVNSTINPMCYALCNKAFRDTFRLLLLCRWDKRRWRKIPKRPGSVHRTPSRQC
Outline: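 CHRM1-CHO calcium-flux assay, antagonist mode. Cells were seeded 18 h, dye-loaded 1 h at 37 C and given compound for 5 min at RT, then acetylcholine was added at 50nM. FDSS fluorescence was read 3 min; 15 concentrations, three runs.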

[15] = molecular target: Muscarinic acetylcholine receptor M1 (Homo sapiens) (UniProt P11229); test: Cholinergic receptor muscarinic 1 (CHRM1) small molecule agonists, cell-based qHTS assay (AID 1963589); details: CHRM1-CHO cells, agonist mode, calcium flux fluorescence; series mostly up to 76.8 µM; also: nearly all actives have a fitted effect of over 35% in size
Outline: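 Agonist-mode qHTS in CHO cells stably carrying human muscarinic M1. Intracellular calcium is tracked by fluorescence every second after compound transfer; each compound runs at 15 concentrations in three independent runs.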

[16] = cAMP Responsive Elements (CRE) small molecule agonists, cell-based qHTS assay (AID 1963590); details: CRE-bla HEK293T, beta-lactamase FRET ratio, 3 h; series mostly up to 92.4 µM
Outline: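 Agonist mode qHTS in CRE-bla HEK 293T cells: compounds dosed from DMSO for 3 h at 37 C/5% CO2, followed by LiveBLAzer B/G FRET substrate for 2 h at room temperature.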

[17] = molecular target: Beta-2 adrenergic receptor (Homo sapiens) (UniProt P07550); test: Adrenergic beta2 receptor (ADRB2) small molecule antagonists, cell-based qHTS assay (AID 1963592); details: CHO-ADRB2 cells, isoproterenol-stimulated cAMP HTRF ratio, 0.5 h; series mostly up to 92.4 µM; also: nearly all actives have a fitted effect of over 50% in size; also: potency is read from the fitted curve at half-maximal effect
Beta-2 adrenergic receptor (Homo sapiens), sequence (P07550 whole entry, looked up): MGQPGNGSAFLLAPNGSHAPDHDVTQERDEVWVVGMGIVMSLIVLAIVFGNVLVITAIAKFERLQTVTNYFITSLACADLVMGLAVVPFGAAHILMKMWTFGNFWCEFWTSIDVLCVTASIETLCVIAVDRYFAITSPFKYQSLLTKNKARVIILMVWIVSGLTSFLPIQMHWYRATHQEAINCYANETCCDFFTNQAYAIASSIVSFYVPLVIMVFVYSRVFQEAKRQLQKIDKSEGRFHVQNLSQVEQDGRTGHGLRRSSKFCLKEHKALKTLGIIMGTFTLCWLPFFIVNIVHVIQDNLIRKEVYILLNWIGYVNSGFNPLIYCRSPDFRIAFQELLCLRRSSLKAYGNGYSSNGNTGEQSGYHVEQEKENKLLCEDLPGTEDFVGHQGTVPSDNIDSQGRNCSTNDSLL
Outline: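 Cells (CHO, stable ADRB2 overexpression) incubated 18-20hr at 37C; compounds added from DMSO; agonist mix (1nM isoproterenol, 100uM IBMX, 25uM Ro-20-1724) added; 0.5hr RT; d2-cAMP and anti-cAMP-cryptate added; 1hr RT; 665/615 nm read.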

[18] = molecular target: D(2) dopamine receptor (Homo sapiens) (UniProt P14416); test: Dopamine D2 receptor (DRD2) small molecule agonists, cell-based qHTS assay (AID 1963594); details: HEK293-DRD2 cAMP HTRF, agonist mode, 30 min; series mostly up to 92.4 µM; also: nearly all actives have a fitted effect of over 35% in size
D(2) dopamine receptor (Homo sapiens), sequence (P14416 whole entry, looked up): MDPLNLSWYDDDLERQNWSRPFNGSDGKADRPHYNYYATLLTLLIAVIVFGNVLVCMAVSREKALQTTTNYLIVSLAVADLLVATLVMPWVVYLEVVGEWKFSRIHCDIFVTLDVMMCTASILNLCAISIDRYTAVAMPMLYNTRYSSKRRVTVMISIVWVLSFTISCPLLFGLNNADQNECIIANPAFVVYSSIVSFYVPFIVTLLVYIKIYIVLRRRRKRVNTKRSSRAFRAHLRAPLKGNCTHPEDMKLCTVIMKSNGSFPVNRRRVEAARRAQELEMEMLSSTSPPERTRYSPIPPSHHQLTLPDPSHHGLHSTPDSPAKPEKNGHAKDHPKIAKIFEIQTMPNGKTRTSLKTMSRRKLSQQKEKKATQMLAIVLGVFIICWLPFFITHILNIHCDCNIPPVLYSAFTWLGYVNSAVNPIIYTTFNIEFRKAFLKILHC
Outline: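 HEK293 cells stably expressing DRD2 were cultured 24 h at 37 C, then given Ro20-1724 (0.1 mM final) and compounds for 10 min at room temperature. NKH477 (200nM) was then added for 30 min. cAMP was read by HTRF.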

[19] = molecular target: D(2) dopamine receptor (Homo sapiens) (UniProt P14416); test: Dopamine D2 receptor (DRD2) small molecule antagonists, cell-based qHTS assay (AID 1963595; active = well fitted inhibition curve with a large enough effect in the signal ratio in the repeat runs, with a control signal flat; the % refers to the signal ratio); details: HEK293-DRD2 cAMP HTRF antagonist mode; series mostly up to 92.4 µM
Outline: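 HEK293 cells stably expressing DRD2 were preincubated with 0.1 mM Ro20-1724, then with compound for 10 min at room temperature. Cells were stimulated with 200 nM NKH477 plus 12 nM quinpirole for 30 min, and cAMP was read by HTRF.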

[20] = cAMP Responsive Elements (CRE) small molecule antagonists, cell-based qHTS assay (AID 1963591; active = well fitted inhibition curve with a large enough effect in the signal ratio in the repeat runs, not every such curve was filed as active; the % refers to the signal ratio); details: CRE-bla HEK293T, beta-lactamase FRET ratio; series mostly up to 92.4 µM
Outline: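 Antagonist mode: test compounds are co-incubated with the adenylyl cyclase activator NKH477 (0.25 uM final) on CRE-bla HEK293T cells for 3 h at 37 °C, followed by LiveBLAzer substrate loading.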

Measured: Potency

CCCCCCOC(=O)C(C)C
not listed: [20]
inactive: all other assays above

c1ccc(CNc2ncnc3nc[nH]c23)cc1
not listed: [17]
inactive: all other assays above

CC(=O)c1cnccn1
not listed: [17]
inactive: all other assays above

O=C(O)CCCc1ccccc1
not listed: [20]
inactive: all other assays above

O=S(=O)(O)c1ccc(O)c2ncccc12
not listed: [18] | [20]
inactive: all other assays above

CN(C(=O)C(Cl)Cl)c1ccc(OC(=O)c2ccco2)cc1
not listed: [20]
inactive: all other assays above

NC(=O)Nc1ccc(Cl)c(Cl)c1
not listed: [20]
inactive: all other assays above

CC(C)OC(=O)C(C(=O)OC(C)C)=C1SC=CS1
not listed: [20]
inactive: all other assays above

C#CC(C)N(C)C(=O)Nc1ccc(Cl)cc1 (stereo unspecified)
not listed: [20]
inactive: all other assays above

C=CC(C)(C)O
not listed: [20]
inactive: all other assays above

C[C@H]1C[C@H]2[C@@H]3CCC4=CC(=O)C=C[C@]4(C)[C@H]3C(=O)C[C@]2(C)[C@@]1(O)C(=O)CO
not listed: [18]
inactive: all other assays above

Brc1c2ccccc2cc2ccccc12
not listed: [17]
inactive: all other assays above

C/C(=N/NC(=O)c1ccncc1)C(=O)O
not listed: [20]
inactive: all other assays above

COCCOCC(OC)OC
not listed: [17] | [18]
inactive: all other assays above

CC(=O)C=O
not listed: [17] | [18]
inactive: all other assays above

Nc1ncnc2c1ncn2[C@H]1CC[C@@H](CO)O1
not listed: [20]
inactive: all other assays above

CC1CC(C)C(=O)C1=O (stereo unspecified)
not listed: [20]
inactive: all other assays above

O=C(Nc1ccccc1)Nc1ccccc1
active: [17] 68900 nM
not listed: [20]
inactive: all other assays above

CC(N)CCCC(C)(C)O (stereo unspecified)
not listed: [18]
inactive: all other assays above

CC(C)COC(=O)c1ccccc1
not listed: [17]
inactive: all other assays above

C=CCn1c(=O)n(CC=C)c(=O)n(CC=C)c1=O
not listed: [20]
inactive: all other assays above

CC(=O)CC(c1ccc([N+](=O)[O-])cc1)c1c(O)c2ccccc2oc1=O (stereo unspecified)
not listed: [17]
inactive: all other assays above

CCCCCCCCC=O
not listed: [20]
inactive: all other assays above

Oc1ccc(Cl)c2cccnc12
active: [1] 531 nM | [2] 668 nM
not listed: [20]
inactive: all other assays above

O=C(CCCCC(=O)Nc1c(I)cc(I)c(C(=O)O)c1I)Nc1c(I)cc(I)c(C(=O)O)c1I
not listed: [17]
inactive: all other assays above

CCCCC(CC)COC(=O)CC#N (stereo unspecified)
not listed: [20]
inactive: all other assays above

O=C1O[C@@H]2[C@@H](O)[C@H](O)O[C@@H]2[C@H]1O
not listed: [17] | [18]
inactive: all other assays above

CC(C)Nc1nc(N)nc(Cl)n1
not listed: [20]
inactive: all other assays above

CCC(C)c1nccnc1OC (stereo unspecified)
not listed: [17]
inactive: all other assays above

C=C1C[C@@]23CC[C@H]4[C@@](C)(CCC[C@@]4(C)C(=O)O[C@@H]4O[C@H](CO)[C@@H](O)[C@H](O)[C@H]4O)[C@@H]2CC[C@]1(O[C@@H]1O[C@H](CO)[C@@H](O)[C@H](O[C@@H]2O[C@H](CO)[C@@H](O)[C@H](O)[C@H]2O)[C@H]1O[C@@H]1O[C@H](CO)[C@@H](O)[C@H](O)[C@H]1O)C3
not listed: [18]
inactive: all other assays above
